Screening results deposited in PubChem by National Center for Advancing Translational Sciences (NCATS).
The list is not random: actives were taken first. Their share in the collection is about 12%.
Sm TGR block = blocks Schistosoma mansoni thioredoxin glutathione reductase; Q962Y6; purified TGR, DTNB reduction, TNB absorbance 405 nm; Potency, µM (titrated, usually from 114 µM), most hits filed as inhibitors; hit rate 3% among 360,000; AID 485364; active = well fitted inhibition curve with a large enough effect; inconclusive = small, poorly fitted or top-dose-only effect; inactive = no such curve, though single readings can be large or run the other way; note: nearly all actives have a fitted effect of over 60% in size
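Kinetic colorimetric format: TGR-catalysed, NADPH-driven DTNB reduction monitored via TNB absorbance. Enzyme dispensed at 20 nM; compound exposure 15 min at room temperature before reaction start.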
FMDV antiviral = antivirals against foot and mouth disease virus; FMDV antiviral cell-based qHTS; Potency, µM (series often up to 57.9 µM), usual class: inhibitors; hit rate 1.2% among 410,000; AID 1159524; calls by dose curve; tested in HEK293T cells; note: read-out not given here; nearly all actives have a fitted effect of over 45% in size
Cycloheximide cs = affects cycloheximide protein synthesis inhibition readout, counter-screen; cell reporter, cycloheximide protein synthesis inhibition counterscreen; hit rate 12% among 300,000; max response, %; in the data active = max response mostly above about 13%, no sharp cut-off; inactive = mostly below about 14%; note: read at 38.3 µM for the half of the compounds with a filed dose
Shiga toxin inh = Shiga toxin inhibition; inhibition, % at 38.7 µM; AID 2315; hit rate 9.2% among 290,000; Vero cells, Shiga toxin protein synthesis inhibition reporter; in the data active = inhibition mostly above about 28%, no sharp cut-off; inactive = mostly below about 43%
Large screens that a line does not name were inactive.

CC1=CC(=C2C(=O)c3ccccc3C2=O)C=C(C)N1C	Cycloheximide cs 25.9
COc1ccc(CCNC(=O)Cn2c(=O)c3cccn3c3ccccc32)cc1OC	none (no result: Cycloheximide cs, Shiga toxin inh)
CC(=O)c1c(C)[nH]c(C(=O)NCCc2ccc(Cl)cc2)c1C	Cycloheximide cs 15.6
Nc1ccc(-c2nc3ncccc3o2)c(O)c1	Cycloheximide cs 21, Shiga toxin inh 69
C[C@H]1CCC(=O)N([C@H](COc2ccccc2)Cc2ccccc2)CC1	none
COc1cccc(CNC(=O)c2csc3c2CCCC3)c1	none
O=C(c1cccc(C(F)(F)F)c1)C1CCCN(C(=O)CCCn2cncn2)C1 (stereo not given)	Cycloheximide cs 11
C=C1CCC2C(CC2(C)C)C(=C)CC/C1=N/O (stereo not given)	none (no result: Sm TGR block, Cycloheximide cs, Shiga toxin inh)
Cc1ccc(-c2nn(-c3ccccc3)cc2C=C2C(=O)CC(C)(C)CC2=O)cc1	none
COc1ccc(NC(=O)N2CC[C@@]3(CCCNC3)C2)cc1	none (no result: Sm TGR block, Cycloheximide cs, Shiga toxin inh)
Nc1ccc(-c2nc3ccc(N)cc3s2)cc1	Cycloheximide cs 14
COc1ccc(CC(=O)NNC(=O)[C@@H]2CCCC[C@@H]2C(=O)O)cc1	none
CC1(C)C[C@@H]2C[C@@](C)(CN2C(=O)c2cc(COc3cccc(C(F)(F)F)c3)on2)C1	Shiga toxin inh 42.4
Cc1csc(NC(=O)c2cccnc2Cl)n1	none (no result: Sm TGR block, Cycloheximide cs, Shiga toxin inh)
O=C1/C(=N\S(=O)(=O)c2cccs2)C([n+]2ccccc2)=C([O-])c2ccccc21	FMDV antiviral 25.1µM
O=C1C2CC=C(Cl)CC2C(=O)N1CC1OCCc2ccccc21 (stereo not given)	Sm TGR block 79µM
Cc1ccc(C(=O)Nc2nc(-c3ccc4c(c3)OCCO4)cs2)o1	none (no result: Sm TGR block, Cycloheximide cs, Shiga toxin inh)
Cc1ccc(S(=O)(=O)C/N=C(/NC(=S)N(c2ccccc2)c2ccccc2)c2ccccc2)cc1	Sm TGR block inconclusive, Cycloheximide cs 21.5, Shiga toxin inh 49.5 (no result: FMDV antiviral)
COc1cccc(Cn2cc(-c3cccc(C(F)(F)F)c3)nn2)c1	none
COc1ccc(NC(=O)CSc2ccccc2)cn1	Sm TGR block inconclusive, Cycloheximide cs 27, Shiga toxin inh 49
COc1ccc(Oc2ccc(N/C=C/C(=O)C(C)(C)C)cc2)cc1	Cycloheximide cs 25, Shiga toxin inh 39
CC(=O)Nc1ccc(NC(=O)c2nc(S(=O)(=O)Cc3cccc(C)c3)ncc2Cl)cc1	Sm TGR block 7.1µM, FMDV antiviral 20µM, Cycloheximide cs 46, Shiga toxin inh 99
CCn1c(C)cc(/C=C2/SC(=O)N(C(C)C(=O)OC)C2=O)c1C (stereo not given)	Cycloheximide cs 48, Shiga toxin inh 106
O=C(NNC(=O)c1cccc(Br)c1)Nc1ccc(Cl)cc1	none
Cc1cccc(-c2cccc(NC(=O)C3CCCN(C(=O)c4csc(C)n4)C3)c2)c1 (stereo not given)	Cycloheximide cs 16.9, Shiga toxin inh 45.8
CCc1ccc(C(=O)CSc2nc(C)cc(=O)[nH]2)cc1	Cycloheximide cs 32, Shiga toxin inh 49
Cn1nc(-c2ccc(C(=O)Nc3cccc(C(F)(F)F)c3)cc2)c2ccccc2c1=O	FMDV antiviral 22.4µM (no result: Cycloheximide cs, Shiga toxin inh)
O=C(COc1ccc(F)cc1)Nc1ccc(Cl)c(-c2nc3ccccc3[nH]2)c1	none (no result: Cycloheximide cs, Shiga toxin inh)
CCOC(=O)c1c(C)[nH]c(N=Nc2ccc(C)cc2)c1C	Cycloheximide cs 31 (no result: FMDV antiviral)
CCCNC(=O)N1CCCN(S(=O)(=O)c2ccc3c(ccn3CC)c2)CC1	none (no result: Cycloheximide cs, Shiga toxin inh)
CN(c1ccc(C(=O)Nc2cccc(O)c2)cc1)S(=O)(=O)c1ccccc1	Cycloheximide cs 19
COc1ccc(CNc2ccc3cc(S(=O)(=O)N4CCCCC4)ccc3n2)cc1	none (no result: Cycloheximide cs, Shiga toxin inh)
CCC(Sc1nc2nccnc2c(=O)n1Cc1ccc(C)cc1)C(=O)NC1CCCCC1 (stereo not given)	none (no result: Cycloheximide cs, Shiga toxin inh)
COc1cc(NC(=O)c2sc3nc4n(c(=O)c3c2C)CCCCC4)cc(OC)c1OC	none (no result: Cycloheximide cs, Shiga toxin inh)
O=C(Oc1ccc(-c2cnc3ccccc3n2)cc1)c1ccco1	Cycloheximide cs 23
O=C(CSc1ccc(-c2cccs2)nn1)N1CCCCCC1	Cycloheximide cs 20.0, Shiga toxin inh 44.1
CCN1CCN(C(=O)c2ccc3c(c2)N(Cc2ccccc2F)C(=O)c2ccccc2S3=O)CC1 (stereo not given)	none (no result: Cycloheximide cs, Shiga toxin inh)
O=C(CCc1nnc2ccc(NCc3ccco3)nn12)Nc1ccc(F)cc1	Sm TGR block inconclusive
O=C(COC(=O)C1=COCCO1)NC1CCCCCCC1	Sm TGR block inconclusive, Cycloheximide cs 29, Shiga toxin inh 46
O=c1c(-c2ccc(Cl)cc2)nc2cnc(N3CCOCC3)nc2n1Cc1ccc(F)cc1	none (no result: Sm TGR block, Cycloheximide cs, Shiga toxin inh)
O=C(O)CCC(=O)Nc1ccccc1C(=O)NCCc1ccccc1	Cycloheximide cs 45, Shiga toxin inh 73
COc1ccccc1NC(=O)C(=O)/C=C(\O)c1ccccc1	Cycloheximide cs 47.8, Shiga toxin inh 63.6
Cc1ccc(Cn2cnc3c(cnn3C(C)(C)C)c2=O)cc1	FMDV antiviral 25µM
Cc1ccc(CNS(=O)(=O)c2c(C)nc3sc(C)cn3c2=O)cc1	none (no result: Cycloheximide cs, Shiga toxin inh)
COC(=O)c1[nH]c2cc(OC)ccc2c1NC(=O)CCN1CCN(c2cccc(C)c2C)CC1	FMDV antiviral 40µM
COc1ccc(C(=O)NN=C(Cc2ccccc2)Cc2ccccc2)cc1OC	none
CCc1ccc(NC(=O)C(=O)NCC(c2cccnc2)N2CCN(Cc3ccccc3)CC2)cc1 (stereo not given)	FMDV antiviral inconclusive (no result: Cycloheximide cs, Shiga toxin inh)
COc1ccccc1C1OC2=C(Nc3ccc([N+](=O)[O-])cc3N2)C1=O (stereo not given)	none
C=CCC(=O)NC(C)c1cnn(-c2ccccc2C)c1C (stereo not given)	none
Cc1c(C(=O)Nc2ccccn2)oc2ccccc12	Cycloheximide cs 47, Shiga toxin inh 109
CCCc1ccc(C(=O)CCC(=O)O)cc1	Cycloheximide cs 51.5, Shiga toxin inh 64.6
O=C(CSCc1ccc(Cl)cc1)Nc1cc([N+](=O)[O-])ccc1O	Shiga toxin inh 45.6 (no result: Sm TGR block)
O=C(CNc1ccc2c(c1)OCO2)N/N=C\c1ccccc1Cl	Sm TGR block inconclusive
N#CC1=C2SCN(Cc3ccco3)CN2C(=O)CC1c1c(F)cccc1Cl (stereo not given)	Sm TGR block 44.7µM
C=CCn1c(SCC(=O)Nc2sccc2C(N)=O)nc2ccc(Cl)cc2c1=O	Sm TGR block inconclusive, FMDV antiviral inconclusive
COCCn1c(=NC(=O)CSC(C)=O)sc2cc(F)ccc21	none
N#C/C(=N/Nc1ccccc1F)C(=N)N1CCOCC1	Cycloheximide cs 34 (no result: FMDV antiviral)
CC(C)=NOc1cc(NC(=O)CCl)cc([N+](=O)[O-])c1	Sm TGR block 11µM, FMDV antiviral 7.9µM
Cc1nnc(N/N=C/c2cccc(C(F)(F)F)c2)n1N	none
CC(=O)c1[nH]c(C)c(C(=O)NCCc2ccc(C)cc2)c1C	none (no result: Cycloheximide cs, Shiga toxin inh)
Cc1nc2ccccc2nc(C)c1=NOCc1cccc(F)c1	FMDV antiviral inconclusive
Oc1ccccc1/C=N/Nc1ncc(Br)cn1	Cycloheximide cs 66, Shiga toxin inh 74
N/C(=N\OC(=O)Nc1ccccc1)c1cccc(C(F)(F)F)c1	Cycloheximide cs 29, Shiga toxin inh 43
COc1cccc(C(=O)Nc2cnn(C(C)C)c2)c1	Cycloheximide cs 32.0, Shiga toxin inh 93.5
C/C(N)=C(/C#N)C(=O)COC(=O)c1cc(-c2cccc3ccccc23)nc2ccccc12	none
CCc1sc(Nc2cccc(Cl)c2)nc1-c1cc2cccc(OC)c2oc1=O	none (no result: Cycloheximide cs, Shiga toxin inh)
CN(C)C1=NC(=O)/C(=C/c2ccc(-c3ccc(S(N)(=O)=O)cc3)o2)S1	Sm TGR block 32µM (no result: FMDV antiviral)
Cc1cc(=O)[nH]c(SCC(=O)c2ccc(F)c(C)c2)n1	Cycloheximide cs 14
COc1ccc(-c2onc(C)c2C)cc1S(=O)(=O)N1c2ccccc2CC1C (stereo not given)	none (no result: Cycloheximide cs, Shiga toxin inh)
